Measurements published in PubChem BioAssay (NCI).
Compounds without any hit were thinned out: in the full panel of roughly 83,000, 20% have a hit.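 Growth was measured after 48 h exposure to one concentration of compound in 96-well plates. Values under 10 count as active.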 Active and inactive are the calls of the source.

System: UO-31 renal
Assay: NCI-60 one-dose screen, 48 h (100 = growth as untreated, 0 = no growth, -100 = all killed)
Conditions: 10 µM unless noted
Procedure: Growth inhibition of the UO-31 human tumor cell line is measured as a screen for anti-cancer activity. Cells are grown in 96 well plates and exposed to the test compound for 48 hours. Compounds are tested at a single concentration, which is 10^-5 M for most compounds. The reported endpoint is percent growth (GI% or GIPRCNT), where numbers from 0 - 100% represent growth inhibition, and numbers from -100% - 0 represent cell death. For example, a value of 40 represents 60% growth inhibition. A value of 0 means no net growth occurred over the course of the experiment. A value of -40 indicates 40% of cells at the beginning of the experiment died by the end of the experiment. A value of -100 means all cells are dead at the end of the experiment.
NCI-60 Human Tumor Cell Lines Screen was performed using the standard one-dose NCI protocol, which is described in more detail at https://dtp.cancer.gov/discovery_development/nci-60/default.htm.
Compounds with GIPRCNT values below 10 were considered active. Activity score was based on GIPRCNT using the following formula: […]
Score is 0 for GIPRCNT values of 100 or above, 50 for GIPRCNT values of 0, and 100 for GIPRCNT values of -100.

Row | SMILES | growth
1 | COc1ccc(-c2cc(-c3ccc(Nc4nc(Nc5ccc(Cl)cc5)nc(Nc5ccc(Cl)cc5)n4)cc3)no2)cc1 | 65.3% (inactive)
2 | O=C(/C=C/c1ccc(Cl)cc1)c1ccc(Nc2ccnc3cc(Cl)ccc23)cc1 | 65% (inactive)
3 | CN(C)CCOc1nc2c3cc([N+](=O)[O-])ccc3nn2c2ccccc12 | 23.4% (inactive)
4 | c1ccc(-c2nc(N3CCNCC3)c3oc(-c4ccccc4)nc3n2)cc1 | -99.8% (active)
5 | Cc1cc2nc(C(Cl)Cl)nc(-c3ccccc3)n2n1 | 75.1% (inactive)
6 | CN(C)C(=S)NN=C(c1ccccn1)c1ccccn1 | 20.7% (inactive)
7 | CCOC(=O)CCC(=O)P(=O)(O)O | 105% (inactive)
8 | O=C(/C=C/c1ccc([N+](=O)[O-])cc1)c1cccc(Nc2nc(Nc3ccccc3)nc(Nc3ccccc3)n2)c1 | 38.9% (inactive)
9 | COc1ccc(Nc2nccc(Nc3ccc4[nH]ncc4c3)n2)cc1 | 15.9% (inactive)
10 | CCCC1Cc2cc(-n3nc(C)c4c3CC(C)(C)CC4=O)cc(NC3CCC(O)CC3)c2C(=O)N1 (stereo not given) | 28.9% (inactive)
11 | CC1=C([Se]CC(OC(=O)[C@@H](CO)NC(=O)OC(C)(C)C)C(=O)NCCCCCC(=O)OCc2ccccc2)C(=O)c2ccccc2C1=O (stereo not given in full) | -99.8% (active)
12 | Cc1[nH]c(C(=O)Nc2ccccc2OC2CCNC2)c(Cl)c1Cl (stereo not given) | 45.5% (inactive)
13 | CC(=O)[C@H]1CC[C@]2(C)[C@@H]1CC[C@@H]1[C@@]3(C)C/C(=C/c4cccnc4)C(=O)C(C)(C)[C@@H]3CC[C@]12C | 78.2% (inactive)
14 | COc1cc(/C=N/NC(=O)c2ccc3nc(-c4ccc(Cl)cc4)[nH]c3c2)cc(OC)c1OC | 88.3% (inactive)
15 | O=C(O)c1nn(-c2ccc(Cl)cc2)nc1N1CCCC1 | 79.9% (inactive)
16 | Cc1cc2c(C(C)C)c(O)c(O)c(/C=N/O)c2c(O)c1-c1c(C)cc2c(C(C)C)c(O)c(O)c(/C=N/O)c2c1O | 24.7% (inactive)
17 | O=C(/C=C/c1ccco1)Nc1ncc(Cc2ccc(F)cc2)s1 | 47.6% (inactive)
18 | O=C(Nc1ncc(Cc2ccccc2)s1)c1cc(-c2ccccc2)nc2ccccc12 | 78.7% (inactive)
19 | Oc1ccc(Cc2ccc(O)c3ncccc23)c2cccnc12 | 1.7% (active)
20 | O=C1NCCS(=O)(=O)/C1=C\C=C\c1cccc(C(F)(F)F)c1 | 26.8% (inactive)

Row | SMILES | growth
21 | CC(C)(C)n1cc(-c2ccnc(NCCNS(=O)(=O)c3ccc(Br)cc3)c2)c(-c2cccc(O)c2)n1 | 22.7% (inactive)
22 | CSc1nc(CC(C)C)c(C#N)c(=O)n1C | 38.9% (inactive)
23 | COc1ccc(C2=NN(C=O)C(c3ccc(Oc4nc5c(c(=O)n(C)c(=O)n5C)n4C)c(OC)c3)C2)cc1 (stereo not given) | 74% (inactive)
24 | Cc1ccccc1NC(=O)c1sc2nc3c(cc2c1N)CCCC3 | 45.2% (inactive)
25 | Cc1ccc(C(F)(F)F)cc1N1CCN(C(=O)[C@H]2C[C@H]2c2ccc(C(F)(F)F)nc2)CC1 | 69% (inactive)
26 | CCOC(=O)c1c(Nc2nc3ccccc3s2)sc2c1CCC(=O)C2 | 52.7% (inactive)
27 | Cc1ccc(Nc2oc(-c3ccccc3)nc2[P+](c2ccccc2)(c2ccccc2)c2ccccc2)cc1 | -72.8% (active)
28 | CCCCCCCCNc1ncnc2c1ncn2Cc1nnc2c3ccccc3c(Cl)nn12 | 23.6% (inactive)
29 | COc1ccc(CNc2c3ccccc3nc3ccccc23)cc1OC | 12.1% (inactive)
30 | N#C/C(=N\Nc1ccccc1)C(=O)Nc1cc(-c2ccccc2)nn1-c1ccccc1 | 29.7% (inactive)
31 | Fc1ccc(/C=C/c2cc(/C=C/c3ccc(F)cc3)n(-c3cc(F)cc(F)c3)n2)cc1 | 82.8% (inactive)
32 | Cc1[nH]c(C2CC(c3ccc(C(F)(F)F)c(F)c3)=NN2C)c(C)c1C(=O)NCC(F)(F)F (stereo not given) | 72% (inactive)
33 | CCCN1C(=O)N(CCC)C2C1NC(=S)N2/N=C/C=C/c1ccccc1OC (stereo not given) | 39.5% (inactive)
34 | C=C(C)[C@@H]1CC[C@]2(COCCCNCCCN)CC[C@]3(C)[C@H](CC[C@@H]4[C@@]5(C)CC[C@H](OCCCN)C(C)(C)[C@@H]5CC[C@]43C)[C@@H]12 | 38.9% (inactive)
35 | C#C[C@]1(O)CC[C@H]2[C@@H]3CC=C4c5sc(-c6ccccc6)nc5CC[C@]4(C)[C@H]3CC[C@@]21C | 77% (inactive)
36 | CC(=O)OCC(=O)O[C@@H]1C[C@]2(C(C)C)O[C@@]1(C)[C@@H]1CC[C@@H](C)[C@H]1[C@@H]2OC(=O)/C=C/c1ccccc1 | -83.3% (active)
37 | CCOC(=O)c1c(NC(=S)Nc2ccc([N+](=O)[O-])cc2)sc2c1CCCCC2 | 76.2% (inactive)
38 | CCc1ccc(Cc2cnc(NC(=O)c3cc(C)oc3C)s2)cc1 | 43.6% (inactive)
39 | O=[N+]([O-])c1ccc(N/N=C\c2cc(Cl)ccc2O)nc1 | 8.96% (active)
40 | c1ccc2cc(Cn3cc[n+](Cc4ccc5ccccc5c4)c3)ccc2c1 | 70.6% (inactive)
